# Screening data deposited in PubChem by Sanford-Burnham Center for Chemical Genomics.
# VHR inh color – VHR1 (DUSP3) phosphatase inhibition; recombinant VHR phosphatase, colorimetric substrate read-out; inhibition, % at 20 µM; 50,000 compounds, 0.7% hits; in the data active means inhibition above about 60%
# Target sequence (P51452 whole entry, looked up): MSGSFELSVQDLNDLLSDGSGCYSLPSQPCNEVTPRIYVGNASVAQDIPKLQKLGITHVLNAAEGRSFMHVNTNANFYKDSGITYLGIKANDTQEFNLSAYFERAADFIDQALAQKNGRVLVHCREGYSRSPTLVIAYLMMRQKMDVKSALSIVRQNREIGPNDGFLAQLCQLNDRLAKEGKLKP
# Active calls of the source: *. This is one part of a sample in which hits are shown more often than they occur.
SMILES,VHR inh color
COc1cc(/C=C2/C(=O)NC(=O)N(c3ccc(C(C)C)cc3)C2=O)cc(OC)c1O,27
CCCN(CCC)C(=O)c1cnn(-c2ccccc2)c1NC(=O)c1cccc(F)c1,19
O=C1NC(=S)N(c2cccc(Br)c2)C(=O)/C1=C/c1ccc(O)c(Cl)c1,-5
CC1=C(C(=O)OC(C)C)C(c2cc(Br)ccc2F)CC(=O)N1 (centres undefined),102*
CCOC(=O)C1=NNC2C(=O)N(c3ccccc3C)C(=O)C12 (centres undefined),-5
Cc1ccc2[nH]c(C)c(CC(=O)N/N=C/c3cccnc3)c2c1,-8
Cc1ccn2c(-c3csc(Nc4cccc(O)c4)n3)c(C)nc2c1,67*
O=C1NC(=S)N(c2ccccc2)C(=O)/C1=C/c1ccc(O)c(Cl)c1,-34
COC(=O)c1ccc(NC(=O)C2(C)CC3c4ccccc4C2c2ccccc23)cc1 (centres undefined),-4
COc1ccc(/C=C(\NC(=O)c2ccccc2)C(=O)NCC(C)C)cc1OC,7
Oc1ccc(Br)cc1CN1CCN(Cc2ccccc2F)CC1,-4
COc1ccccc1-n1cnc2cc(NC(C)=O)ccc21,-6
CC(C)(C)c1ccc(OCCOc2ccc(/C=N/n3cnnc3)cc2)cc1,3
Nc1sc(=S)nc2sc3c(c12)CCN(Cc1ccccc1)C3,72*
CCOc1ccc(N2C(=O)/C(=C/c3ccco3)C(=O)NC2=S)cc1,80*
Cc1ccc(C)c(S(=O)(=O)n2ccnc2C(C)C)c1,24
CCOc1ccc(/C=N/NC(=O)c2ccccc2O)cc1,-28
COc1ccc(C2CC(=O)C3=C(C2)Nc2ccccc2NC3c2c(F)cccc2Cl)cc1 (centres undefined),8
O=[N+]([O-])c1ccc(Cl)c(/C=N/Nc2nc3ccccc3s2)c1,-9
Cc1cc2c(cc1C)NC(c1c(F)cccc1F)C1=C(CC(C)(C)CC1=O)N2 (centres undefined),-9
O=C(COc1ccccc1Cl)Nc1nc(-c2ccccc2)cs1,-8
Cc1nc(NC(=O)c2ccccc2)sc1-c1csc(Nc2cccc(C(=O)O)c2)n1,-8
O=C1NC(=S)N(c2ccc(Cl)cc2)C(=O)/C1=C/C=C/c1ccccc1,52
COc1ccccc1C/C(N)=N/OC(=O)c1ccccc1Br,-1
COc1ccccc1N1C(=O)c2ccc(C(=O)c3ccc4c(c3)C(=O)N(c3ccccc3OC)C4=O)cc2C1=O,-16
SMILES,VHR inh color
COc1ccc(/C=C2\SC(=O)N(CCC(=O)Nc3ccccc3C)C2=O)cc1OC,17
COc1cccc(/C=C2/C=C(c3ccc(C)cc3)OC2=O)c1,-9
CCCCOc1ccc(C(=O)Nc2sc(C)c(CC)c2C(N)=O)cc1,70*
O=C(Nc1ccc(Cl)cc1)Nc1ccc(-c2nc3ccccc3s2)cc1,-42
CCOC(=O)C1=NNC2C(=O)N(c3ccc(Cl)cc3Cl)C(=O)C12 (centres undefined),116*
O=C1c2ccccc2C(=O)N1CC(O)Cn1c2ccccc2c2ccccc21 (centres undefined),-4
CC1(C)c2ssc(=S)c2-c2ccccc2N1C(=O)CSc1nnc(N)s1,-2
Cc1cc(C(=O)NC2CCSC2=O)ccc1[N+](=O)[O-] (centres undefined),0
O=C1NC(=O)/C(=C\c2cccc(Cl)c2)S1,-4
O=C(N/N=C/c1ccc(/C=N/NC(=O)c2ccc(Br)cc2)cc1)c1ccc(Br)cc1,-2
O=C1NC(=O)N(c2ccccc2)C(=O)/C1=C\c1ccc(-c2ccc(C(=O)O)cc2)o1,-20
O=C(COc1ccc(Cl)cc1)NNC(=O)Cc1ccc([N+](=O)[O-])cc1,-10
COc1ccc(C2C3C(=O)N(c4ccc(Br)cc4)C(=O)C3N3CCCN23)cc1 (centres undefined),2
COCCOC(=O)c1c(C)oc2ccc(OCc3c(F)cccc3Cl)cc12,-34
CC1=C(C(=O)OC(C)C)C(c2cccc(Br)c2)NC(=O)N1 (centres undefined),-14
CCc1ccc(OCC(=O)Nc2ccccc2C(F)(F)F)cc1,112*
COC(=O)c1c(C)oc2ccc(NS(=O)(=O)c3cccc([N+](=O)[O-])c3)cc12,-13
CC(=O)c1ccc(NC(=O)/C=C/c2ccccc2)cc1,-14
O=C1NC(=S)N(c2ccc(Cl)cc2)C(=O)/C1=C\c1ccc(-c2cccc(C(=O)O)c2)o1,-7
O=[N+]([O-])c1ccc(S(=O)(=O)N/N=C/c2ccc3c(c2)OCO3)cc1,-19
O=C1NC(=S)N(c2cccc(Cl)c2)C(=O)/C1=C\C=C\c1ccccc1[N+](=O)[O-],88*
Cc1ccccc1OCC(=O)Nc1nc(-c2ccc(Br)cc2)cs1,-16
COc1ccc(-c2cc(C(=O)NCCc3ccccc3)c3ccccc3n2)cc1OC,-12
O=C(CSc1nc2ccccc2s1)NCc1ccccc1,-6
O=[N+]([O-])c1ccc(C=Nc2ccc(Br)cc2)o1,-4
SMILES,VHR inh color
O=C1NN(c2ccccc2)C(=O)/C1=C/c1cccn1-c1ccc([N+](=O)[O-])cc1,-1
O=C1C(Cl)=CC(=NS(=O)(=O)c2ccc(Cl)cc2)c2ccccc21,4
Cc1ccc(NCC(=O)N/N=C\c2ccc(OC(=O)c3ccccc3)cc2)cc1,-10
COc1cccc(NC(=O)C2(C)CC3c4ccccc4C2c2ccccc23)c1 (centres undefined),-16
Cc1cc(OCC(=O)Nc2ccc(N3CCOCC3)c(Cl)c2)cc(C)c1Cl,-5
CCOC(=O)C1=C(C)NC(SC)=NC1c1ccc(OC)cc1 (centres undefined),1
S=C(S)N(CCN(Cc1cccs1)C(=S)S)Cc1cccs1,98*
O=C(Cc1cccc2ccccc12)NCc1ccco1,-7
O=C1CC(=O)N(c2ccc(Cl)c(Cl)c2)C(=S)N1,73*
CCOC(=O)c1c(NC(=O)c2ccc(OC)c(OC)c2)sc(C(=O)N(CC)CC)c1C,-6
COc1ccc(OCC(=O)Nc2sc3c(c2C(N)=O)CCCC3)cc1,-20
COc1ccc(OCC(=O)Nc2cccc(-c3nc4ccccc4s3)c2)cc1,-2
COc1ccccc1NC(=O)C(=O)N=Nc1c(O)n(CC(=O)Nc2ccccc2)c2ccccc12,-23
CCc1nnc(NS(=O)(=O)c2ccc(NS(=O)(=O)c3ccc4ccccc4c3)cc2)s1,-12
CCc1ccc(N2C(=O)/C(=C/c3ccc(I)o3)C(=O)NC2=S)cc1,42
COC(=O)C1C2C(=O)N(c3ccc([N+](=O)[O-])cc3)C(=O)C12c1ccc(C)cc1 (centres undefined),116*
Cc1ccc(NC2(c3ccc(Cl)cc3)C(=O)c3ccccc3C2=O)cc1,10
NC(=O)c1ccc(NC(=O)c2ccc(Cl)c(Cl)c2)cc1,-31
O=C(/C=C/c1ccco1)Nc1ccc(-c2nc3ccccc3s2)c(O)c1,75*
N#CC(C#N)=Cc1ccc(-c2ccc3c(c2)COC3=O)o1,99
CCOC(=O)c1[nH]nc2c1C(=O)N(c1ccc(Br)cc1)C2=O,98*
COC(=O)c1ccc(-n2c(C)cc(C=C3C(=O)N(C)C(=O)N(C)C3=O)c2C)cc1,-18
COc1ccc2c(c1)N(C(=O)CN1C(=O)c3ccccc3C1=O)C(C)(C)c1ssc(=S)c1-2,-14
O=c1nc(/C=C/c2ccc(N3CCCC3)cc2)cc(C(F)(F)F)[nH]1,108*
Cc1cc(=O)oc2cc(OCc3ccc(F)cc3)c(Cl)cc12,-2
CN1CCC(=NNC(=O)c2cc3ccccc3cc2O)CC1,94*
O=C(COc1ccc(Cl)cc1Cl)OCc1ccccc1,-7
COC(=O)c1ccc(/C=C2/N=C(c3ccc(OC)cc3)N(c3ccc(F)cc3)C2=O)cc1,-8
Cc1ccccc1NC(=O)c1c(NC(=O)C(C)(C)C)sc2c1CCCC2,-2
